# Assay results from publication PMC11006913.
# Changes are numbered by the printed parent chain.
# How the values were obtained:
# Assay in all cases: PBM; 200 nM protein, PBS
# Conditions in all cases: dsDNA, one strand shown
# HOXC10 [1] = biological target: HOXC10 (Homo sapiens, UniProt Q9NYD6 254-340)
# HOXC10 [2] = biological target: HOXC10 (Homo sapiens, UniProt Q9NYD6 254-340, K271E)
# NKX2-6 [3] = biological target: T1, NKX2-6 (Homo sapiens, UniProt A6NCS4 118-204)
# T1 sequence: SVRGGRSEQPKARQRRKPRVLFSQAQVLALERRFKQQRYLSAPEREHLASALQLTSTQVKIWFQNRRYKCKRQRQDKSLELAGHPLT
# NKX2-6 [4] = biological target: T2, NKX2-6 (Homo sapiens, UniProt A6NCS4 118-204, F151L)
# T2 sequence: T1 sequence with F34L
# Sequence of HOXC10 (Homo sapiens, UniProt Q9NYD6 254-340) (Q9NYD6 254-340): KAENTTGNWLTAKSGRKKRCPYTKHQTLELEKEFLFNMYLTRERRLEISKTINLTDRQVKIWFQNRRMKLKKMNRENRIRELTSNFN
# Sequence of HOXC10 (Homo sapiens, UniProt Q9NYD6 254-340, K271E) (Q9NYD6 254-340 K271E): as the sequence (Q9NYD6 254-340) above, with K18E counted along it
Sequence,binding signal (HOXC10 [1]),binding signal (HOXC10 [2]),binding signal (NKX2-6 [3]),binding signal (NKX2-6 [4])
ATAAAAAG,"12.1 upbm affinity estimate (log intensity, higher = more binding, comparable within an allelic series)","11.5 upbm affinity estimate (log intensity, higher = more binding, comparable within an allelic series)",,
CTAGCCAG,"10.1 upbm affinity estimate (log intensity, higher = more binding, comparable within an allelic series)","10.1 upbm affinity estimate (log intensity, higher = more binding, comparable within an allelic series)",,
GGCGCAAA,"10.1 upbm affinity estimate (log intensity, higher = more binding, comparable within an allelic series)","10.1 upbm affinity estimate (log intensity, higher = more binding, comparable within an allelic series)",,
AATGGTCC,"11 upbm affinity estimate (log intensity, higher = more binding, comparable within an allelic series)","10.9 upbm affinity estimate (log intensity, higher = more binding, comparable within an allelic series)",,
AAAGCGGG,"9.98 upbm affinity estimate (log intensity, higher = more binding, comparable within an allelic series)","10.1 upbm affinity estimate (log intensity, higher = more binding, comparable within an allelic series)",,
ATACTATA,"11.1 upbm affinity estimate (log intensity, higher = more binding, comparable within an allelic series)","11 upbm affinity estimate (log intensity, higher = more binding, comparable within an allelic series)",,
CGGCCCCG,"10.2 upbm affinity estimate (log intensity, higher = more binding, comparable within an allelic series)","10.1 upbm affinity estimate (log intensity, higher = more binding, comparable within an allelic series)",,
GGGCTACC,"10 upbm affinity estimate (log intensity, higher = more binding, comparable within an allelic series)","10.1 upbm affinity estimate (log intensity, higher = more binding, comparable within an allelic series)",,
CGCTGGGC,"10 upbm affinity estimate (log intensity, higher = more binding, comparable within an allelic series)","9.98 upbm affinity estimate (log intensity, higher = more binding, comparable within an allelic series)","9.13 upbm affinity estimate (log intensity, higher = more binding, comparable within an allelic series)","9.22 upbm affinity estimate (log intensity, higher = more binding, comparable within an allelic series)"
CATAAATA,"12.1 upbm affinity estimate (log intensity, higher = more binding, comparable within an allelic series)","11.5 upbm affinity estimate (log intensity, higher = more binding, comparable within an allelic series)",,
CTCGGGAA,"10.1 upbm affinity estimate (log intensity, higher = more binding, comparable within an allelic series)","10 upbm affinity estimate (log intensity, higher = more binding, comparable within an allelic series)",,
CTTCGACC,"9.95 upbm affinity estimate (log intensity, higher = more binding, comparable within an allelic series)","10 upbm affinity estimate (log intensity, higher = more binding, comparable within an allelic series)",,
CACTGACG,"10 upbm affinity estimate (log intensity, higher = more binding, comparable within an allelic series)","10.1 upbm affinity estimate (log intensity, higher = more binding, comparable within an allelic series)",,
GCGAGTCC,"10.1 upbm affinity estimate (log intensity, higher = more binding, comparable within an allelic series)","10.1 upbm affinity estimate (log intensity, higher = more binding, comparable within an allelic series)",,
CGCCGGCC,"9.95 upbm affinity estimate (log intensity, higher = more binding, comparable within an allelic series)","9.99 upbm affinity estimate (log intensity, higher = more binding, comparable within an allelic series)",,
TTGGCCAA,"9.97 upbm affinity estimate (log intensity, higher = more binding, comparable within an allelic series)","9.93 upbm affinity estimate (log intensity, higher = more binding, comparable within an allelic series)",,
ATGTCATA,"11.1 upbm affinity estimate (log intensity, higher = more binding, comparable within an allelic series)","11.1 upbm affinity estimate (log intensity, higher = more binding, comparable within an allelic series)",,
CCGAAGGA,"10 upbm affinity estimate (log intensity, higher = more binding, comparable within an allelic series)","9.98 upbm affinity estimate (log intensity, higher = more binding, comparable within an allelic series)",,

Sequence,binding signal (HOXC10 [1]),binding signal (HOXC10 [2]),binding signal (NKX2-6 [3]),binding signal (NKX2-6 [4])
ATAAAGAT,"11.6 upbm affinity estimate (log intensity, higher = more binding, comparable within an allelic series)","11.1 upbm affinity estimate (log intensity, higher = more binding, comparable within an allelic series)",,
AGCAGGGC,"10.1 upbm affinity estimate (log intensity, higher = more binding, comparable within an allelic series)","10.1 upbm affinity estimate (log intensity, higher = more binding, comparable within an allelic series)",,
AGATAATG,"11.3 upbm affinity estimate (log intensity, higher = more binding, comparable within an allelic series)","11.2 upbm affinity estimate (log intensity, higher = more binding, comparable within an allelic series)",,
GCGACGAC,"10.1 upbm affinity estimate (log intensity, higher = more binding, comparable within an allelic series)","10 upbm affinity estimate (log intensity, higher = more binding, comparable within an allelic series)",,
AATCATCA,"10.9 upbm affinity estimate (log intensity, higher = more binding, comparable within an allelic series)","10.9 upbm affinity estimate (log intensity, higher = more binding, comparable within an allelic series)",,
CTTAAATA,"10.9 upbm affinity estimate (log intensity, higher = more binding, comparable within an allelic series)","10.7 upbm affinity estimate (log intensity, higher = more binding, comparable within an allelic series)",,
ATACTAAT,"11.3 upbm affinity estimate (log intensity, higher = more binding, comparable within an allelic series)","11.2 upbm affinity estimate (log intensity, higher = more binding, comparable within an allelic series)",,
AGCTTCTG,"10.1 upbm affinity estimate (log intensity, higher = more binding, comparable within an allelic series)","10 upbm affinity estimate (log intensity, higher = more binding, comparable within an allelic series)",,
ATGTGCTA,"10.7 upbm affinity estimate (log intensity, higher = more binding, comparable within an allelic series)","10.7 upbm affinity estimate (log intensity, higher = more binding, comparable within an allelic series)",,
CCGACTCG,"10.1 upbm affinity estimate (log intensity, higher = more binding, comparable within an allelic series)","10.1 upbm affinity estimate (log intensity, higher = more binding, comparable within an allelic series)",,
AGGCTTCG,"9.94 upbm affinity estimate (log intensity, higher = more binding, comparable within an allelic series)","10 upbm affinity estimate (log intensity, higher = more binding, comparable within an allelic series)",,
CAGCGCGG,"10 upbm affinity estimate (log intensity, higher = more binding, comparable within an allelic series)","9.95 upbm affinity estimate (log intensity, higher = more binding, comparable within an allelic series)",,
CGAGGAGC,"9.97 upbm affinity estimate (log intensity, higher = more binding, comparable within an allelic series)","9.97 upbm affinity estimate (log intensity, higher = more binding, comparable within an allelic series)",,
ACGCTGGA,"9.94 upbm affinity estimate (log intensity, higher = more binding, comparable within an allelic series)","10.1 upbm affinity estimate (log intensity, higher = more binding, comparable within an allelic series)",,
ACGCGAGC,"10.1 upbm affinity estimate (log intensity, higher = more binding, comparable within an allelic series)","10.1 upbm affinity estimate (log intensity, higher = more binding, comparable within an allelic series)",,
GAAGCTGC,"10.1 upbm affinity estimate (log intensity, higher = more binding, comparable within an allelic series)","10 upbm affinity estimate (log intensity, higher = more binding, comparable within an allelic series)",,
GCATATAA,"11.4 upbm affinity estimate (log intensity, higher = more binding, comparable within an allelic series)","11.2 upbm affinity estimate (log intensity, higher = more binding, comparable within an allelic series)",,
AACATTAT,"11.6 upbm affinity estimate (log intensity, higher = more binding, comparable within an allelic series)","11.3 upbm affinity estimate (log intensity, higher = more binding, comparable within an allelic series)",,
